The sample as a whole holds a higher share of hits than the screen did.
BAP1 inh: inhibitors of human BAP1 deubiquitinase; recombinant BAP1, Ub-AMC hydrolysis fluorescence kinetic; active compounds read low; hit rate 0.48% among 72,000; Q92560; calls only at 20 µM;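 active = activity remaining at or below 50% of control, provided the compound also passes the data quality filters; inactive = the rest, including low values that fail the filters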;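 also: 100% = DMSO wells rate and 0% = substrate alone blank rate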
hDAT+cocaine: changed human dopamine transporter uptake under cocaine IC80 | Q01959 | LLC-PK1 hDAT cells, [14C]-dopamine uptake with cocaine IC80; actives deviate in either direction | B-score at 10 µM | hit rate 1.3% among 110,000 | AID 449768;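 active = Z score or B-score, a plate-position-corrected score, falls beyond the plate's 99.7% confidence bounds, in either direction; inactive = both scores lie inside the 99.7% bounds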;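 also: scored against the spread of the other compound wells on the same plate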
D1 allo mod: allosterically modulates the human D1 dopamine receptor | hit rate 5.9% among 58,000 | B-score at 10 µM | HEK293 D1, CRE-luciferase, dopamine EC30 potentiation; actives deviate in either direction | P21728;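 active = luminescence count or its row- and column-corrected plate score outside the 99.7% band of the plate's sample wells, on either side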
Target sequence (P21728 whole entry, looked up): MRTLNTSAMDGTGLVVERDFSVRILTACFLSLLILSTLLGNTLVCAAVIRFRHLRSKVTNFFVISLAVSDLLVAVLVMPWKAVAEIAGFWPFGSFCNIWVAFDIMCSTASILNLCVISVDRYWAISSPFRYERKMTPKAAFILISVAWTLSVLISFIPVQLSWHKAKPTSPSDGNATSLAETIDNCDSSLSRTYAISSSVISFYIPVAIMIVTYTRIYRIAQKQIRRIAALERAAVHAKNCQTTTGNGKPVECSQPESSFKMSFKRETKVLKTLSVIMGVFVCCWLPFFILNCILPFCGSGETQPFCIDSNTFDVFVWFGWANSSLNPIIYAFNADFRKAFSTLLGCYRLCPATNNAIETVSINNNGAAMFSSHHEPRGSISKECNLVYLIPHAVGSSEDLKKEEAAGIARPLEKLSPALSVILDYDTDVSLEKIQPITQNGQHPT
The depositor's hits bear a star.

Results for Brc1ccc2c(c1)c1nc3ccccc3nc1n2CCN1CCOCC1 ?
BAP1 inh: inactive; D1 allo mod: 4.3*

Results for CCC(Sc1nc(=O)cc(N)n1CCc1ccccc1)C(=O)Nc1cc(C)on1 (stereo not drawn) ?
BAP1 inh: inactive; hDAT+cocaine: -0.72; D1 allo mod: -5.1*

Results for O=C(O)c1cc2nc3c(c(C(F)(F)F)n2n1)CCc1ccccc1-3 ?
BAP1 inh: inactive; hDAT+cocaine: -0.019; D1 allo mod: -4.5*

Results for O=C(CC(Sc1cccs1)c1cccc([N+](=O)[O-])c1)c1ccccc1 (stereo not drawn) ?
BAP1 inh: inactive

What do the screens show for `CCOC(=O)N1CCN(C(=O)c2ccc(Cn3c(=S)[nH]c4cc5c(cc4c3=O)OCO5)cc2)CC1`?
BAP1 inh: inactive; hDAT+cocaine: -1.3; D1 allo mod: -4.1*

Results for CCOc1ccc(C(=O)NCc2ccco2)cc1 ?
BAP1 inh: inactive; hDAT+cocaine: 0.78

Results for COC(=O)CC(=O)Cc1nc(N)nc(Nc2ccc(C)c(C)c2)n1 ?
BAP1 inh: inactive; hDAT+cocaine: 0.46; D1 allo mod: -5.4*

How did O=C(Nc1nc2nc(-c3ccccc3)cc(-c3ccccc3)n2n1)c1ccco1 do in these assays?
BAP1 inh: inactive; hDAT+cocaine: 0.0085; D1 allo mod: -2.5*

How did COc1cccc(-c2ccc(=O)n(CC(=O)Nc3ccc(C(=O)N4CCCC4)cc3)n2)c1 do in these assays?
hDAT+cocaine: 2.9*

What do the screens show for `CC(C)N(Cc1nc(-c2ccccc2)no1)C(=O)CCCN1C(=O)c2ccccc2C1=O`?
BAP1 inh: inactive; hDAT+cocaine: 2.4*; D1 allo mod: 0.34

How did c1ccc(-c2cc3c(N4CCOCC4)ncnc3s2)cc1 do in these assays?
BAP1 inh: inactive; hDAT+cocaine: 0.66; D1 allo mod: 14*

Results for O=C1C(Nc2ccccc2)=C(N2CCCCC2)C(=O)c2ccccc21 ?
hDAT+cocaine: -5*

What do the screens show for `CCOC(=O)C1=C(C)NC(=O)CC1c1ccccc1F` (stereo not drawn)?
BAP1 inh: inactive

How did Cc1cc(OCC(=O)Nc2cc3nn(-c4ccccc4)nc3cc2C)ccc1Cl do in these assays?
BAP1 inh: inactive

What do the screens show for `CCOc1ccc(C(=O)Nc2ccc3oc(-c4cccc(C)c4)nc3c2)cc1`?
BAP1 inh: inactive

What do the screens show for `Cc1ccc(S(=O)(=O)N2CCOCC2)cc1C(=O)N1C(=O)c2cccc(N)c2C1=O`?
BAP1 inh: inactive; hDAT+cocaine: -6.5*; D1 allo mod: 0.52

How did COC(=O)c1c(NC(=O)Cc2cccs2)sc2c1CCCC2 do in these assays?
BAP1 inh: inactive; hDAT+cocaine: -0.013; D1 allo mod: 2.7*

What do the screens show for `Cc1cc(C)cc(Nc2ncc3c(n2)CCCC3=O)c1`?
BAP1 inh: inactive; hDAT+cocaine: -0.52; D1 allo mod: -5*

Results for COCC(=O)Nc1sc2c(c1C(=O)OC)CCCC2 ?
BAP1 inh: inactive; hDAT+cocaine: -0.16

What do the screens show for `C/C(Cl)=C/CSc1nc2c(c(=O)[nH]c(=O)n2C)n1C(C)C`?
BAP1 inh: inactive; hDAT+cocaine: -0.025; D1 allo mod: 7.9*

What do the screens show for `N#CCCn1c2c(ccc1=O)CCCC2`?
BAP1 inh: inactive

Results for COc1ccc(NC(=O)c2cc3ccccc3o2)c(OC)c1 ?
BAP1 inh: inactive

Results for CCCc1noc2c1/C(=N\O)CC(c1ccccc1)C2 (stereo not drawn) ?
hDAT+cocaine: -1.3

Results for O=C(Nc1ccc(O)c(-c2nc3ccccc3o2)c1)c1ccccc1Cl ?
BAP1 inh: inactive

Results for CCC(C)(C)NC(=O)C(c1ccc(OC)cc1)N(Cc1cccs1)C(=O)CCC(=O)Nc1cc(C)on1 (stereo not drawn) ?
hDAT+cocaine: 2.1

How did C=CCN=C(NC#N)SCc1ccccc1 do in these assays?
hDAT+cocaine: 0.62

Results for Cc1c(C(=O)Nc2ccncc2)sc2nc(-c3ccc(F)cc3)cn12 ?
BAP1 inh: inactive; hDAT+cocaine: -1.3; D1 allo mod: -5.2*

What do the screens show for `O=C(NCc1nc2ccccc2[nH]1)C1=C[C@H](C2CC2)C[C@H](OCCCCO)O1`?
hDAT+cocaine: 0.062

What do the screens show for `CCN1CCN(C(c2cccs2)C(C)NC(=O)c2ccccc2OC)CC1` (stereo not drawn)?
BAP1 inh: inactive; hDAT+cocaine: 0.46; D1 allo mod: -0.17

Results for CCc1cccc(C)c1NC(=O)CSc1nnnn1-c1ccc(C(=O)OC)cc1 ?
BAP1 inh: inactive

How did COCCn1c(=O)[nH]c2cc(C(=O)NCCN3CCN(c4ccccc4F)CC3)ccc2c1=O do in these assays?
hDAT+cocaine: 0.42; D1 allo mod: -0.86

What do the screens show for `O=C(O)c1cccc(CSc2nc(-c3ccc(Cl)cc3)cc(C(F)(F)F)n2)c1`?
hDAT+cocaine: 3*

Results for O=C1COc2ccc(-c3csc(=Nc4ccc(OC(F)F)cc4)n3CC3CCCO3)cc2N1 (stereo not drawn) ?
hDAT+cocaine: 1.2

How did O=C(Nc1ncc(S(=O)(=O)c2ccc([N+](=O)[O-])cc2)s1)c1ccc(-c2ccccc2)cc1 do in these assays?
BAP1 inh: inactive

How did O=C(Nc1ccccc1C(=O)NC(Cc1c[nH]c2ccccc12)C(=O)O)c1ccco1 (stereo not drawn) do in these assays?
BAP1 inh: inactive; hDAT+cocaine: -0.4; D1 allo mod: -0.32

How did Cc1ccc(C2C(N3C(=O)c4ccc([N+](=O)[O-])cc4C3=O)C(=O)N2c2ccc(C)c(F)c2)cc1 (stereo not drawn) do in these assays?
BAP1 inh: inactive

How did O=C(Nc1ccc2c(c1)C(=O)N(c1cccc(O)c1)C2=O)c1ccc(Br)cc1 do in these assays?
BAP1 inh: inactive

Results for CCCn1c2ccc(Br)cc2c2nc3cc(OCC)c(OCC)cc3nc21 ?
BAP1 inh: inactive

How did CC(=O)c1cccc(NC(=O)c2nn3c(C(F)(F)F)c4c(nc3c2Cl)-c2ccccc2CC4)c1 do in these assays?
BAP1 inh: inactive

Results for CCOc1ccc2c(c1)n([O-])c1c([n+]2=O)CCCC1 ?
BAP1 inh: inactive; hDAT+cocaine: 0.73

How did Cc1c(NC(=O)Cc2ccccc2)cccc1-c1nc2ncccc2o1 do in these assays?
BAP1 inh: inactive

Results for CCOCCn1c(CN2CCN(c3cccc(Cl)c3)CC2)nc2c1c(=O)n(C)c(=O)n2C ?
BAP1 inh: inactive; hDAT+cocaine: 1.1; D1 allo mod: 0.26

Results for Nc1nc2ccccc2nc1N ?
BAP1 inh: inactive; hDAT+cocaine: -8*; D1 allo mod: -0.34

How did O=c1[nH]c2ccc(Cl)cc2c(=O)n1Cc1ccco1 do in these assays?
BAP1 inh: inactive; hDAT+cocaine: 0.18

What do the screens show for `CCCCCCn1cnc2c(c1=O)c1nc3ccccc3nc1n2/N=C/c1ccco1`?
BAP1 inh: inactive; hDAT+cocaine: 4*; D1 allo mod: -0.61

Results for Nc1cccc2cnccc12 ?
BAP1 inh: inactive; hDAT+cocaine: 0.3; D1 allo mod: 0.035

Results for Cc1nc(N2CCCC2)c2nnn(Cc3ccccc3Cl)c2n1 ?
BAP1 inh: inactive; hDAT+cocaine: 0.26

Results for CSC1=NCCN1C(=O)c1cccc(Br)c1 ?
BAP1 inh: inactive; hDAT+cocaine: -0.51; D1 allo mod: -1

How did COc1ccc(CNC(=O)C(C)NC(=O)c2cc3ccccc3o2)cc1 (stereo not drawn) do in these assays?
BAP1 inh: inactive; hDAT+cocaine: -1.7*; D1 allo mod: 0.12
